Assay [1] deals with Cytochrome P450 3A4 (Homo sapiens) (UniProt P08684). Description: qHTS Assay for Activators of Cytochrome P450 3A4 (AID 885; active = well fitted curve in the direction sought with a large enough effect; an effect the other way counts as inactive or inconclusive; note: nearly all actives have a fitted effect of over 65% in size). The settings on record: recombinant CYP3A4, Luciferin-PPXE luminescence, 60 min; series mostly up to 57.1 µM. The essentials: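 Using 20nM recombinant human CYP3A4 in potassium phosphate (200mM), substrate Luciferin-PPXE at 25uM, luminescent luciferin detection followed a 60-min RT NADPH reaction; data scaled to 57 uM ketoconazole.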

For assay [2], the target named is Androgen receptor (Homo sapiens) (UniProt P10275). Description: qHTS assay for small molecule agonists of androgen receptor signaling (AID 588515; active = well fitted curve in the direction sought with a large enough effect in the signal ratio, with a control signal flat; the % refers to the signal ratio). The settings on record: AR-UAS-bla HEK293, beta-lactamase ratio, agonist 16 h; stronger effect = higher value. The essentials:
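Stimulation of an AR-responsive β-lactamase reporter in GripTite HEK293 cells was measured after 16 h compound exposure at 37 °C, via CCF4 fluorescence after 2 h RT. EC50 from Hill fits, normalized to R1881 at 30 nM.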
In general terms: qHTS replaces the single test concentration by a dilution series.

For assay [3] the target is unchanged. Description: qHTS assay for small molecule antagonists of androgen receptor signaling (AID 588516; active = well fitted curve in the direction sought with a large enough effect in the signal ratio, with a control signal flat, not every such curve was filed as active; the % refers to the signal ratio). The settings on record: AR-UAS-bla HEK293, beta-lactamase ratio, antagonist mode, 16 h; series mostly up to 76.8 µM. The essentials:
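AR-UAS-bla-GripTite HEK 293 cells (2000/well, 5 h at 37 C) received compound titrations, then R1881 at 10 nM final; after 16 h at 37 C, CCF4 dye 2 h RT, beta-lactamase fluorescence read; IC50 from Hill fits.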

Assay [4] addresses Bile acid receptor (Homo sapiens) (UniProt Q96RI1). Kind of assay: qHTS assay for small molecule antagonists of farnesoid X receptor signaling (AID 588526). As to conditions: HEK293T FXR-UAS-bla, beta-lactamase ratio, antagonist mode; series mostly up to 76.7 µM. Put shortly:
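Antagonist mode: titrated compounds tested against chenodeoxycholic acid stimulation (normalized to 50 uM CDCA and DMSO) in GeneBLAzer HEK293T cells for 16 h. Beta-lactamase read by CCF4 fluorescence; IC50 from Hill fits.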

For assay [5] the target is unchanged. Kind of assay: qHTS assay for small molecule agonists of farnesoid X receptor signaling (AID 588527). The settings on record: HEK293T FXR-UAS-bla, beta-lactamase ratio, 16 h; stronger effect = higher value. The essentials: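 Quantitative HTS used FXR-UAS-bla HEK293T cells with 16 h compound incubation at 37 C. EC50 values came from concentration-response curves normalized to chenodeoxycholic acid.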

The nature of assay [6]: qHTS assay to identify small molecules that stimulate interleukin-8 (IL-8) secretion (AID 651758; active = well fitted activation curve with a large enough effect in the signal ratio; the % refers to the signal ratio). The settings on record: HTRF ratio (665/615); series mostly up to 92.2 µM. The essentials:
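Compounds are added to THP-1 cells (2000 per well) and left 16 hrs at 37 C. A labeled anti-IL-8 antibody pair is then added, and IL-8 secretion is measured by time-resolved FRET after 1-3 hrs at room temperature.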

Assay [7] can be described thus: Confirmation and Secondary Assay for Modulators of Hemoglobin Beta Chain Splicing at IVS2 654 locus (AID 910; active = well fitted curve in the direction sought with a large enough effect; an effect the other way counts as inactive or inconclusive;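 note: HeLa cells stably carrying EGFP split by mutant beta-globin IVS2-654 intron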). As to conditions: HeLa EGFP-654 splicing reporter, GFP fluorescence, 48 h; series mostly up to 38.3 µM. Put shortly: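 HeLa cells stably expressing EGFP interrupted by β-globin IVS2-654 intron, seeded overnight in Opti-MEM/2% FCS, then treated 2 days at 37 °C. Restored splicing read as total peak GFP intensity per well by laser scanning cytometry (488 nm excitation, 500–520 nm emission); 500 nM antisense PNA as control.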

Assay [8] is described as follows: Confirmation and Secondary Assay for Modulators of Hemoglobin Beta Chain Splicing at IVS2 705 locus (AID 930; active = well fitted curve in the direction sought with a large enough effect; an effect the other way counts as inactive or inconclusive;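 note: HeLa cells stably expressing the EGFP-705 splicing reporter; GFP fluorescence per well restored by corrected splicing of the IVS2-705 intron in EGFP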). The settings on record: HeLa EGFP-705 splicing reporter, GFP fluorescence, 48 h; series mostly up to 38.3 µM. From the text:
NIH Chemical Genomics Center [NCGC] NIH Molecular Libraries Screening Centers Network [MLSCN] MLSCN Grant: 1 X01 MH080684-01 PI Name: Dr. Ryszard Kole NCGC Assay Overview: Modulation of Alternative Splicing as Therapy Abnormal splicing is associated with a number of diseases, including cancer and genetic diseases such as cystic fibrosis, muscular dystrophy and beta-thalassemia. Alteration of disease associated splicing patterns provides a promising target for treatment. […] Mutations in the second intron of the b-globin gene at positions 654 or 705 are clinically relevant and cause mis-splicing which results in an out of frame gene product. […] EGFP-705 HeLa Cells as screen system. HeLa cell lines were stably transfected with a construct in which the EGFP (enhanced green fluorescent protein) cDNA was interrupted by the second intron of the beta-globin gene (IVS2-705). The ISV2 intron contains mutations which cause mis-splicing of EGFP and premature termination of EGFP which results in a nonfluorescent protein product. […] Expression of the transgene was driven by the CMV promoter. We concluded that a low molecular weight compound, which restored correct splicing of intron 2 would also generate functional EGFP protein, resulting in a fluorescent signal. Thus, the HeLa cells that express the EGFP-705 construct can be used for validation of splice site specificity of compounds identified in primary screening of the ISV2 654 construct.
NCGC Assay Protocol Summary: Confirmatory Screening. Freshly thawed HeLa EGFP-705 cells were seeded in 5 ul of optimem media (Invitrogen) containing 2 % fetal calf serum (Hyclone) and 1x penicillin/streptomycin (Invitrogen) at a concentration of 500 cells per well in 1536-well plates. Cells were incubated overnight at 37C in 5% CO2. The next day, cells were treated with DMSO, 500 nM antisense ISV2 654 PNA control oligo, or library compound and allowed to grow at 37C in 5% CO2 for 2 days. The PNA oligo blocked the mutation site in the intron and allowed proper (wild type) splicing to occur, resulting in full length EGFP expression and also allowed for optimization of the assay parameters. Plates were read in the Acumen Explorer (TTP Labtech) using 488 nm laser excitation and 500-520 nm emission PMT filter in a 1 x 8 uM capture mode. Fluorescnet objects ranging in size from 5 to 250 uM were measured and the total peak GFP intensity for each well was used for data analysis. Keywords: Thalassemia, beta-thalassemia, beta-globin, EGFP, ISV2 654, ISV2 705, SSO, PNA, antisense, splicing, MLSMR, MLSCN, NIH Roadmap, qHTS, NCGC

The source of these data is PubChem BioAssay (NCATS).

Structures are written as SMILES. “And” between values parts separate entries of the source, which are not always exact repeats. Equal values may be shown once. Values without a mark were called inactive. Inconclusive results are not listed. A call without a number means that no potency is given here. The source made the active and inactive calls. Unless noted, calls come from the whole dose curve.

Cytochrome P450 3A4 (Homo sapiens), sequence (P08684 whole entry, looked up): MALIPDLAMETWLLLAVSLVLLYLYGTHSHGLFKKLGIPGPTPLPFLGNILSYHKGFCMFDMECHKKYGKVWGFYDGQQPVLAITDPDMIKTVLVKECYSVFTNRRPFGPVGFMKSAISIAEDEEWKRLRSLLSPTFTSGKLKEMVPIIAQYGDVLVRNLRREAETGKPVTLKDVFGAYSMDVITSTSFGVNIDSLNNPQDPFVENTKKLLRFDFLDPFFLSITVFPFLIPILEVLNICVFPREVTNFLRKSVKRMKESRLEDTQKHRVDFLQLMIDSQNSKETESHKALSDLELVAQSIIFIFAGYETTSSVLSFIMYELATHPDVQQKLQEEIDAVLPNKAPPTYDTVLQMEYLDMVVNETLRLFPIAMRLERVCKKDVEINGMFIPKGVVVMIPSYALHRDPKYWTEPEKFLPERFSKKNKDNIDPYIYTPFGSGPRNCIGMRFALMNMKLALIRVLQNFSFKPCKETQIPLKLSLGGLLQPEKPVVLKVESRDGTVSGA
Androgen receptor (Homo sapiens), sequence (P10275 whole entry, looked up): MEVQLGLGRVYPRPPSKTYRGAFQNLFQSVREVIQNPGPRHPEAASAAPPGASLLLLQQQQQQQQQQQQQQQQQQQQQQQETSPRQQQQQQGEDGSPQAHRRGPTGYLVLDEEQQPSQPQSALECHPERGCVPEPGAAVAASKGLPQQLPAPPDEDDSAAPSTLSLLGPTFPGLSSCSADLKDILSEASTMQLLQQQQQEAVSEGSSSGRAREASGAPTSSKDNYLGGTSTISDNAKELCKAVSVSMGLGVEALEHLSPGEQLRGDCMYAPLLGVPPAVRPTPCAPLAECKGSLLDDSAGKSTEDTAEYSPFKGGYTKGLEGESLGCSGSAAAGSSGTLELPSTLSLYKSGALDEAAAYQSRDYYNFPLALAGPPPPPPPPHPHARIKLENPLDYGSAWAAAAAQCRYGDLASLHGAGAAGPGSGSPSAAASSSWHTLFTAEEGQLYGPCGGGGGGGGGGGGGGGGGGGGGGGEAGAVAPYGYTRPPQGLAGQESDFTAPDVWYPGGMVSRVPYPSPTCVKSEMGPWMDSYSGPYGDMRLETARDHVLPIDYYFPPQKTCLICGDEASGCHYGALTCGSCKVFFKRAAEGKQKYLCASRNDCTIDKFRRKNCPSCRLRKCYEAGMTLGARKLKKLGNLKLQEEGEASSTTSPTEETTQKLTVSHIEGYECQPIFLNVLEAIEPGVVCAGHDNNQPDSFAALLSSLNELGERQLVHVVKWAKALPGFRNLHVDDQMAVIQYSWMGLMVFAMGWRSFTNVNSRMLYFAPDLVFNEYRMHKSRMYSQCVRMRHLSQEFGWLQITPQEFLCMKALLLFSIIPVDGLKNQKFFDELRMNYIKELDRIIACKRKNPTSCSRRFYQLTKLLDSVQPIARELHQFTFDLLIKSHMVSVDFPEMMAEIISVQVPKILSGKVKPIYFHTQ
Bile acid receptor (Homo sapiens), sequence (Q96RI1 whole entry, looked up): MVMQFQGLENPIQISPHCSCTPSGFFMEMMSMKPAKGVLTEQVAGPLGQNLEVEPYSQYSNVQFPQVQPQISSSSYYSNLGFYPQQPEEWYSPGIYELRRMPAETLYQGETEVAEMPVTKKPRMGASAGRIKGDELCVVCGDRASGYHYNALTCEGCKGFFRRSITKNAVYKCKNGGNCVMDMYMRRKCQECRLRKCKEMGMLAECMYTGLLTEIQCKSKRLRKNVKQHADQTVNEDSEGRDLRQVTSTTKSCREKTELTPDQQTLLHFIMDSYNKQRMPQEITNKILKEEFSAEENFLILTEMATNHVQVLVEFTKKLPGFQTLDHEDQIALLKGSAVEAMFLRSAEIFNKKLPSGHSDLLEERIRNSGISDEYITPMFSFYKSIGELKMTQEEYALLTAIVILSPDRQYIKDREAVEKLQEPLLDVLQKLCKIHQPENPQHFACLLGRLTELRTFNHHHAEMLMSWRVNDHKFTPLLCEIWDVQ

Turning to `CC(=O)NNc1ccccc1`, in assay [1], the Potency result was “inactive”. Also, the figures for the activation in assay [2] and in assay [5] were 7.34% and -3.51%, respectively. The result in assay [3] and in assay [4] was inactive.
Take `CC(Cl)(Cl)Cl`: the Potency entry in assay [6] is “inactive”.
For `N#CCCC#N`, the activation in assay [5] was -0.443%.
Regarding `C=C(C)CCl`, the activation in assay [2] was 8.69%; in assay [5], -1.8%. For the same compound, the result in assay [3] and in assay [4] was inactive.
As for `ClCCCCl`, in assay [4], the result was inactive. Moreover, the activation in assay [5] is 1.98%.
Consider `C=C(Cl)CSC(=S)N(CC)CC`, for which the Potency result in assay [1] is “inactive”. For the same compound, in assay [4], the result was inactive. Moreover, the activation in assay [5] was 1.19%.
Turning to `S=c1[nH]c2ccccc2[nH]1`, the Potency result in assay [1] and in assay [6] was “inactive” in each case. Also, in assay [2], the activation is -0.602%. For the same compound, the outcome in assay [3] was inactive.
`CCCCCOC(=O)c1ccccc1C(=O)OCCCCC`: the Potency result in assay [1] and in assay [6] was “inactive” throughout.
Consider `O=[N+]([O-])c1ccc2c3c(cccc13)CC2`, for which the Potency result in assay [1] and in assay [6] was “inactive” each time. Further, in assay [4], the outcome was inactive. Besides, the activation in assay [5] was -0.314% and -0.559%.
In the case of `ClCCBr`, the Potency result in assay [6] is “inactive”.
For the compound `Cc1cccc(C)c1N`, the outcome in assay [4] was inactive. In addition, the activation in assay [5] is -1.75%.
With `Cc1ccc(N)c(N)c1`, in assay [1], the Potency result was “inactive”.
On to `CCCCOC(=O)c1ccccc1N`, for which the activation in assay [5] is 0.511%.
For the compound `Oc1c(Cl)cccc1Cl`, the Potency entry in assay [6] was “inactive”.
Same read-out and setting: next, `CCOC(=O)C1OC1(C)c1ccccc1` (stereo unspecified): “inactive”.
On to `Nc1cc(Cl)cc(Cl)c1`, for which the Potency result in assay [1] is “inactive”. Further, the result in assay [4] was inactive. Also, the activation in assay [5] was -0.351%.
Regarding `CN(C)N=O`, the result in assay [4] was inactive. Moreover, in assay [5], the activation was -0.99%.
Consider `CCCCCC[N+](=O)[O-]`, for which the activation is 8.93% in assay [2] and 1.12% in assay [5]. Besides, in assay [4], the outcome was inactive.
As to `CN(C)C(=O)Nc1ccc(Cl)cc1`, the outcome in assay [4] was inactive. Besides, the activation in assay [5] was 0.657% and 0.9%. Further, in assay [6], the Potency entry is “inactive”.
For `[O-][Cl+2]([O-])O`, the activation in assay [5] is -2.85%.
`Nc1ccc([N+](=O)[O-])cc1[N+](=O)[O-]`: the activation in assay [2] is -5.64%. Besides, the Potency entry in assay [6] was “inactive”.
Consider `Cc1cc(Cl)ccc1O`, for which the result in assay [4] was inactive. Moreover, the activation in assay [5] is -2.04%. Moreover, in assay [6], the Potency result was “inactive”.
As to `Nc1ccc(-c2ccccc2)cc1`, the Potency entry in assay [1] was “inactive”.
As to `Cc1cc(-c2ccc(N)c(C)c2)ccc1N`, the Potency result in assay [1] was “inactive”.
On to `CCCCC(=O)Cl`, for which the result in assay [4] was inactive. In addition, the activation in assay [5] was 3.38%.
With `CCOP(=S)(OCC)Oc1nc(Cl)c(Cl)cc1Cl`, the Potency entry in assay [1] was “inactive”. For the same compound, the compound was called inactive in assay [7], in assay [8], in assay [3] and in assay [4]. In addition, the activation in assay [2] was 5.31% and -6.07%; in assay [5], -1.55% [middle of 4 runs].
As for `Cc1ccc2c(c1N)C(=O)c1ccccc1C2=O`, in assay [1], the Potency result was “inactive”. Also, the outcome in assay [4] was inactive. Also, the activation in assay [5] is -0.569% and 1.06%.
For the compound `N#CCCCCC#N`, the result in assay [4] was inactive. In assay [5], the activation is -2.39%. In addition, the Potency result in assay [6] was “inactive”.
As for `C=COC(C)=O`, in assay [6], the Potency entry is “inactive”.
As for `c1ccoc1`, the outcome in assay [4] was inactive.
`c1ccc(Nc2ccc(Nc3ccccc3)cc2)cc1`: the activation in assay [5] was -1.54%.
Turning to `ClC(Cl)(Cl)C(Cl)(Cl)Cl`, the Potency result in assay [6] was “inactive”.
As to `NNC(N)=S`, the result in assay [4] was inactive. Further, the activation in assay [5] is -2.79%. Further, the Potency result in assay [6] was “inactive”.
For `Cl/C=C/CCl`, in assay [6], the Potency entry was “inactive”.
On to `CNC(=O)O/N=C/C(C)(C)S(C)=O` (stereo unspecified), for which the outcome in assay [4] was inactive. The activation in assay [5] is -0.355% and 3.36%. Moreover, in assay [6], the Potency entry was “inactive”.
On to `OCC(Cl)CCl` (stereo unspecified), for which, in assay [6], the Potency result was “inactive”.
Take `Nc1cc(Cl)cc(C(=O)O)c1Cl`: the Potency entry in assay [1] is “inactive”.
For `ClCCOCCCl`, the outcome in assay [4] was inactive. Besides, the activation in assay [5] is -1.24%.
As to `BrCC(Br)C1CCC(Br)C(Br)C1` (stereo unspecified), the activation in assay [2] is 1.31%. For the same compound, in assay [3], the outcome was inactive.
For `FC(Cl)(Cl)Cl`, the activation was 5.32% in assay [2] and -3.19% in assay [5]. In addition, the result in assay [3] and in assay [4] was inactive.
Turning to `CC(C)OS(C)(=O)=O`, in assay [4], the outcome was inactive. In addition, in assay [5], the activation is -3.78%. Further, the Potency result in assay [6] is “inactive”.
As for `O=c1ccc(=O)[nH][nH]1`, the activation in assay [2] is 2.82% and 4.44%; in assay [5], -0.172% and -2.47%. For the same compound, the result in assay [3] and in assay [4] was inactive.
For the compound `Cc1ccc2c(C)cccc2c1`, in assay [6], the Potency result was “inactive”.
